Source: PubChem
Only some compounds are listed: those with a hit (about 7.4% of all), similar ones and a draw of the others.
Luciferase inh = inhibitors of firefly (Photinus pyralis) luciferase. purified P. pyralis luciferase, luminescence, biochemical. Potency, µM (highest dose often 115 µM), usual class: inhibitors. 76,000 tested, 2.5% active. AID 1347043; further: nearly all actives have a fitted effect of over 65% in size
Target sequence (P08659 whole entry, looked up): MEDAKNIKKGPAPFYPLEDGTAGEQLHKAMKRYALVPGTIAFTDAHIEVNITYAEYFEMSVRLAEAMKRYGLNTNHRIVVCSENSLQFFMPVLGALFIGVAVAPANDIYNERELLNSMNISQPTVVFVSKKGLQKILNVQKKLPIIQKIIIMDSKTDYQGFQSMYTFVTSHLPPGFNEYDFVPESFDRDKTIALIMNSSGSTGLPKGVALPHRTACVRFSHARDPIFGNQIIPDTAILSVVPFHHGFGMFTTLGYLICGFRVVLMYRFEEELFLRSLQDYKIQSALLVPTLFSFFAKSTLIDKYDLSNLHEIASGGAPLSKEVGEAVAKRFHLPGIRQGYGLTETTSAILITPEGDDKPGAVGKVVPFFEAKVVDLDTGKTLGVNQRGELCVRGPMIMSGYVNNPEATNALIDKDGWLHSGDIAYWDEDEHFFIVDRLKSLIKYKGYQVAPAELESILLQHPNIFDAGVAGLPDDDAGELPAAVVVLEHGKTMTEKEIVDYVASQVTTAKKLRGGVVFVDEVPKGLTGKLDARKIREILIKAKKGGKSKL
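FLuc 10nM, D-luciferin 10uM, ATP 10uM, Mg acetate 10mM, Tris acetate pH 7.5, Tween/BSA; cpd qHTS; enzyme added last; CCD luminescence.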
SNCA expr inhib = reduces expression of the alpha-synuclein gene | HEK-293 SNCA-luciferase knock-in, luminescence, 24 h | Potency, µM (titrated, usually from 57.2 µM), usual class: inhibitors | 140,000 tested, 0.17% active; further: nearly all actives have a fitted effect of over 45% in size
NPR1 antag = blocks ANP-stimulated signaling of human Npr1 receptor; HEK293 hNpr1 GloSensor cGMP, ANP-stimulated luminescence; Potency, µM (series often up to 46.3 µM), usual class: inhibitors; 76,000 tested, 1.6% active; calls by dose curve; further: nearly all actives have a fitted effect of over 60% in size
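HEK293 cells stably expressing human Npr1 and cGMP GloSensor pGS-40F, loaded 2 h with 2% GloSensor reagent, given compound 30 min at room temperature. Luminescence read before and 20 min after 0.1 nM hNppA.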
HEK293 tox = HEK 293 cell cytotoxicity. HEK 293 viability, ATP luminescence (CellTiter-Glo), 48-72 h. Potency, µM (top dose mostly 115 µM), usual class: inhibitors. 94,000 tested, 6.6% active. AID 1345083; further: nearly all actives have a fitted effect of over 60% in size
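Cells seeded first (HEK 293, 250 cells/well), then compound added by pintool. Incubation ran 48 or 72 hr at 37 degree Celsius. CellTiter-Glo was added and luminescence imaged after 10 min at room temperature.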
HEK293 viab = reduces viability of HEK-293 SNCA reporter cells | Potency, µM (titrated, usually from 57.1 µM), hits mostly cytotoxic | 150,000 tested, 0.12% active | AID 1671193 | HEK-293-SNCA-luc viability, GF-AFC fluorescence, 24 h; further: nearly all actives have a fitted effect of over 30% in size
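HEK-293-SNCA-luc cells (1500/well) plated 24 h, then exposed 24 h to a dilution series; GF-AFC added 30 min at 37C, fluorescence 405/540 nm; normalised to medium-only and DMSO wells, Hill fit.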
3T3 cytotox = NIH 3T3 cell cytotoxicity; NIH 3T3 viability, CellTiter-Glo ATP luminescence, 48-72 h; Potency, µM (top dose mostly 96.7 µM), usual class: inhibitors; 94,000 tested, 4.3% active; AID 1345082; further: nearly all actives have a fitted effect of over 55% in size
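Cytotoxicity was measured by CellTiter-Glo ATP luminescence after 48 or 72 h compound exposure at 37 °C. Mouse NIH 3T3 fibroblasts were seeded at 400 cells/well and dosed by 23 nL pin transfer.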
A number is an active result; 0 = inactive; ? = inconclusive; - = no result shown; ! = not active in a repeat; [ ] = another dose, or the depositor's remark. Unless noted, the call rests on the fitted dose curve; in most records, active means well fitted curve in the direction sought with a large enough effect; inconclusive means small, poorly fitted or top-dose-only effect, or another doubt; inactive means no such curve, though single readings can be large; an effect the other way counts as inactive or inconclusive.

SMILES | Luciferase inh | SNCA expr inhib | NPR1 antag | HEK293 tox | HEK293 viab | 3T3 cytotox
O=C(Cc1ccsc1)Nc1cnc(-c2ccccc2)nc1 | 5µM | 0 | ? | ? | 0 | ?
O=C(NC1CCCCC1)N[C@H]1[C@H](O)[C@@H](Sc2ccccc2)[C@@H]2OC[C@H]1O2 | 0 | 0 | 0 | 0 | 0 | 0
O=C1c2c(nc(COc3ccccc3)n2Cc2ccccc2)NCCN1CCOc1ccccc1 | 0 | 0 | 0 | 32µM | 0 | ?
O=C1N(CCc2ccccc2)c2ccccc2C12CCN(CC1CC1)C2 (stereo not given) | 0 | ? | 0 | 39.8µM! | ? | ?
COc1cccc(-c2cn3cc(C(=O)NCC(C)C)nc3s2)c1 | - | 0 | - | 22µM | 0 | ?
C[S+](=O)([O-])N1CC2(CCN(Cc3cccnc3)CC2)Cc2ccccc21 | - | 0 | - | 0 | 0 | 0
COc1ccc(C(=O)N2CCC3(CC2)Cc2ccccc2NC3=O)cc1 | 0 | 0 | 0 | 22.4µM | 0 | 35.5µM
CCN1c2cc(C(=O)NCc3cccc(Br)c3)ccc2C(=O)N2CCCCC21 (stereo not given) | 0 | 0 | 0 | 31.6µM | 0[12.5 µM] | ?
CC(C)c1ccc(CN2CC(CNc3cccnc3)C3(C2)CN(c2ccccc2)C3)cc1 (stereo not given) | 0 | 0 | ? | 50.1µM | 0 | 35.5µM
Fc1ccc(CN2CCC3(CCC3N3CCOCC3)CC2)cc1F (stereo not given) | - | 0 | - | 0 | 0 | 0
COc1ncccc1-c1cnc2[nH]cc(CC(=O)Nc3cccnc3)c2c1 | 0 | 0 | ? | 89µM | ? | ?
CC(=O)N1CCC(Cc2noc(-c3ccccc3)n2)C1 (stereo not given) | 0 | 0 | 0 | ? | 0 | 0
Cc1ccc(C(=O)N2CCC(C(=O)N3CCC(N4Cc5ccccc5C4=O)CC3)CC2)cc1 | - | 0 | - | 0 | 0 | 0
CCCCNc1nc2c(s1)C[C@]1(C)CC[C@@H]3[C@H](OC(=O)[C@H]3C)[C@H]1[C@@H]2C | ? | 0 | 17.8µM | ? | 0 | ?
COc1ccc(CN2Cc3cc(NC(=O)c4ccccc4F)ccc3OC(C)C2=O)c(OC)c1 (stereo not given) | 0 | 0 | 0 | 35.5µM | 0 | ?
O=C(Cn1cnnn1)NCc1ccc(-c2cnc3c(Oc4ccccc4)nccn23)cc1 | 0 | 0 | 0 | ? | 0 | 0
COc1ccc(-c2noc(CCCC(=O)N3CCCn4nc(-c5ccc(F)cc5)cc4C3)n2)cc1OC | - | 0 | - | 32µM | ? | ?
COc1ccc(F)cc1-c1ccc(CN2CCC(NC(=O)c3ccc(Cl)cc3)C2)cc1 (stereo not given) | - | - | - | ? | - | 14µM
Cc1cc2nc3n(c(=O)c2n1CC(=O)Nc1ccc(Br)cc1F)CCC3 | 0 | 0 | 0 | 0 | 0 | ?
COc1ccc(-c2nc3ccccc3o2)cc1NC(=O)c1ccc(OCC(C)C)cc1 | - | 0 | - | - | 0 | -
O=C(c1ccc(Cl)cc1)N1CCc2sc(C(=O)N3CCOCC3)cc2C1 | 0 | 0 | 0 | ? | 0 | ?
CC(C)N1C[C@H](O)C[C@H]1c1nnc2n1CCN(C(=O)c1ccncc1)CC2 | 0 | 0 | 0 | 0 | 0 | 0
Cc1cccc(-c2cccc(CN3CCC(NC(=O)C(C)(C)C)CC3)c2)c1 | - | 0 | - | 44.7µM | 0 | ?
O=C1CN([S+](=O)([O-])Cc2ccccc2)CC(O)CN1CCc1ccccc1 (stereo not given) | - | - | - | ? | - | 0
CN(C)C(=O)C1CCCN(Cc2cccc(-c3cccs3)c2)C1 (stereo not given) | - | 0 | - | 100µM | 0 | ?
COc1cccc(C(=O)NC2CCN(c3nccc(Nc4ccccc4Cl)n3)CC2)c1 | - | ? | - | ? | ? | 35µM
Cc1noc(C)c1-c1cc2cc(CNC(C)C)oc2c(NC2CCN(C)CC2)n1 | 0 | 0 | 0 | 63.1µM | ? | ?
O=c1[nH]nc2n1CCC(NS(=O)(=O)Cc1cccc(F)c1)CC2 (stereo not given) | 0 | 0 | 0 | 0 | 0 | 0
Cc1cc(=O)n(CC(=O)Nc2ccc(Br)cc2F)c(N2CCC(C)CC2)n1 | 0 | 0 | 0 | ? | 0 | 16µM
